Source: paper PMC7862700, “An all-to-all approach to the identification of sequence-specific readers for epigenetic DNA modifications on cytosine”

Assays:
Assay in all cases: DAPPL (digital affinity profiling via proximity ligation, sequencing); 10 mM Tris-HCl pH 7.5, 50 mM NaCl, 1 mM DTT, 4% glycerol, room temperature, 30 min; GST-TFs on glutathione beads, 16-mer random dsDNA library, 0.1% formaldehyde crosslink after washing; high values mean tight binding
Conditions in all cases: protein: recombinant; tags: N-terminal GST; dsDNA, one strand shown
ERF = biological target: T1, ERF (Homo sapiens, UniProt P50548 1-548)
T1 sequence: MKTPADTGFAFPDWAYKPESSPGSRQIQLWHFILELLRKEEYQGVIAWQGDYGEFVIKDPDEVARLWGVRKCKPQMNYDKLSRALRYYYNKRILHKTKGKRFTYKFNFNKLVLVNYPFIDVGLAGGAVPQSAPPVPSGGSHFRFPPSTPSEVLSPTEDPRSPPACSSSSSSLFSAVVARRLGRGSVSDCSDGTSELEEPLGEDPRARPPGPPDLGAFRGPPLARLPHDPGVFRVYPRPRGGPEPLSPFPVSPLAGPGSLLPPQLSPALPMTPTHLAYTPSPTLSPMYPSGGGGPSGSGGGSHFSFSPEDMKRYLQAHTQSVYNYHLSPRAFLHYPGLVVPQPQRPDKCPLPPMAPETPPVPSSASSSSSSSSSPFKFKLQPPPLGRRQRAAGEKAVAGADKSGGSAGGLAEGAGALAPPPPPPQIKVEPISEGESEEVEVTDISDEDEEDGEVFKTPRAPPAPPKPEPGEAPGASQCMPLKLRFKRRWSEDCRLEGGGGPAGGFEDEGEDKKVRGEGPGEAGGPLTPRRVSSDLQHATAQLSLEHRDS
Method in brief: (§1)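 Human transcription factors carrying a GST fusion were produced in yeast, bound to glutathione beads, tagged with DNA barcodes and pooled together with a tag-only sample. Each pool was held with 200 nmole of a random double-stranded 16-mer DNA library in Tris/NaCl/DTT/glycerol buffer for 30 min at room temperature, then washed, crosslinked in 0.1% formaldehyde, proximity-ligated with BsaI/T4 ligase (1 h, 37 °C), PCR-amplified and sequenced on an Illumina NextSeq500. Binding signal is the read frequency of each hexamer for a given factor divided by its frequency in the tag-only sample.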

ETV3L = biological target: T2, ETV3L (Homo sapiens, UniProt Q6ZN32 1-361)
T2 sequence: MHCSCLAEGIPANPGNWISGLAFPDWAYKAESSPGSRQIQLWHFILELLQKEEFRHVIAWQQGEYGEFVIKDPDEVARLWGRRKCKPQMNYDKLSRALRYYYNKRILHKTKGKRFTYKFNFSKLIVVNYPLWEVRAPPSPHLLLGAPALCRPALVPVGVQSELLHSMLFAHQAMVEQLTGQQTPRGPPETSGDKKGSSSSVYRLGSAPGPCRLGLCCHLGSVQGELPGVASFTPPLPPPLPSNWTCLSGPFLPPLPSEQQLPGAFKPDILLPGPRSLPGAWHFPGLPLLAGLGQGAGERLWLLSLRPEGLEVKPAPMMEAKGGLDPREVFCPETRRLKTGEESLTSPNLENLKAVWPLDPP
Method in brief: as §1

ETS2 = biological target: T3, ETS2 (Homo sapiens, UniProt P15036 1-469)
T3 sequence: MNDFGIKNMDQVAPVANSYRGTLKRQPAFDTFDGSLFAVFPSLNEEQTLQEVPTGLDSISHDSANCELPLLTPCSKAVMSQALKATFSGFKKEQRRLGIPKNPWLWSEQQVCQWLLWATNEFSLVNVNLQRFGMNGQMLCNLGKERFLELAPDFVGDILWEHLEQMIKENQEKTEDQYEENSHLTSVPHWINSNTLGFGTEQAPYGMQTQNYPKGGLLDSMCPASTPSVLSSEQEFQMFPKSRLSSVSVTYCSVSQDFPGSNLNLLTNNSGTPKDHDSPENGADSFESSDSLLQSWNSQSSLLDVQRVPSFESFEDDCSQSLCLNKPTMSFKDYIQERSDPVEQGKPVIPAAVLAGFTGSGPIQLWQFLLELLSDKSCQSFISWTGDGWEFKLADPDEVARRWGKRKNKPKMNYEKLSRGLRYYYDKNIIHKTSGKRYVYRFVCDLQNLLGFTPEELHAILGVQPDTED
Method in brief: as §1

SPDEF = biological target: T4, SPDEF (Homo sapiens, UniProt O95238 1-335)
T4 sequence: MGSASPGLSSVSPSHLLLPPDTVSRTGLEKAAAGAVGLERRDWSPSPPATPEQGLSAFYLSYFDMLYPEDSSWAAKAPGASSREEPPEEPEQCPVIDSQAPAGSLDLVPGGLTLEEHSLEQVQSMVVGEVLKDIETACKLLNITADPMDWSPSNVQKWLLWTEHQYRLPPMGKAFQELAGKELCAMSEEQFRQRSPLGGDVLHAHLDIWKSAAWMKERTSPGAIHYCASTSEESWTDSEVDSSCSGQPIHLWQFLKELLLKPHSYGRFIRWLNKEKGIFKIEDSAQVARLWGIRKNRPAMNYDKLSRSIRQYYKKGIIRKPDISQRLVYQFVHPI
Method in brief: as §1

ETV7 = biological target: T5, ETV7 (Homo sapiens, UniProt Q9Y603 1-341)
T5 sequence: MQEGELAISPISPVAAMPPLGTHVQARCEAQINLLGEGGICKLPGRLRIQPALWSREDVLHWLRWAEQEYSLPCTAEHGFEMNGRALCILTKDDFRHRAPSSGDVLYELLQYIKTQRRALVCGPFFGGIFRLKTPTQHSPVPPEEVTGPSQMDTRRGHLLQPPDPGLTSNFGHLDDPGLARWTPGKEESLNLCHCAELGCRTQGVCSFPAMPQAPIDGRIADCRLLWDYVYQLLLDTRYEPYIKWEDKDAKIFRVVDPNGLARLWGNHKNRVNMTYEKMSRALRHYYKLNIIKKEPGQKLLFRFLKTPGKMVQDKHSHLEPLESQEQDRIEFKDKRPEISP
Method in brief: as §1

ELF5 = biological target: T6, ELF5 (Homo sapiens, UniProt Q9UKW6-2 1-255)
T6 sequence: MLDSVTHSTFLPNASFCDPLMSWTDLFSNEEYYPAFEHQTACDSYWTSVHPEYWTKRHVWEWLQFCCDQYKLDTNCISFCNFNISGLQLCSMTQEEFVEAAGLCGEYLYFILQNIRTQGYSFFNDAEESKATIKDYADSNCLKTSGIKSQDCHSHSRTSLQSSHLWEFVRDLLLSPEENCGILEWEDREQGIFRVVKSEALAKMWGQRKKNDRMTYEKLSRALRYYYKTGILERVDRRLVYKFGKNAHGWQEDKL
Method in brief: as §1

ETV3 = biological target: T7, ETV3 (Homo sapiens, UniProt P41162-2 1-143)
T7 sequence: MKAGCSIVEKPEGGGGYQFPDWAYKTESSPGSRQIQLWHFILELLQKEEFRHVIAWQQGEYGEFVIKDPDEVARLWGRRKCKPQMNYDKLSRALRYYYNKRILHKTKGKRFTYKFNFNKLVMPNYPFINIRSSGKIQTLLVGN
Method in brief: as §1

ETV6 = ETV6 (Homo sapiens, UniProt P41212 1-452)
Method in brief: as §1

Chain of ETV6 (P41212 whole entry): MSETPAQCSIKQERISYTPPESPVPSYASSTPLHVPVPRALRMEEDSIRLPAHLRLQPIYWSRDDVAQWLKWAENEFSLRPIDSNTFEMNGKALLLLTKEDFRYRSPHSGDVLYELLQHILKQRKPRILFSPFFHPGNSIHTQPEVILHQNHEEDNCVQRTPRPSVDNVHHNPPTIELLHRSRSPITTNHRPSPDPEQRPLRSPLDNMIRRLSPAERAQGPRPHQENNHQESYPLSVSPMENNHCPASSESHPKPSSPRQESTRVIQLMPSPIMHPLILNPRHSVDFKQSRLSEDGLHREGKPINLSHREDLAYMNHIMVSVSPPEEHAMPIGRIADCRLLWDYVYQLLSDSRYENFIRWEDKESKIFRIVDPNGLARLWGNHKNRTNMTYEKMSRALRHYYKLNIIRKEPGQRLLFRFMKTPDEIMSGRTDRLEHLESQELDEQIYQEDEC

Sequence	binding signal (ERF)	binding signal (ETV3L)	binding signal (ETS2)	binding signal (SPDEF)	binding signal (ETV7)	binding signal (ELF5)	binding signal (ETV3)	binding signal (ETV6)
TCACGC	1.26 fold enrichment (6-mer frequency, TF over GST control)	1.2 fold enrichment (6-mer frequency, TF over GST control)	1.11 fold enrichment (6-mer frequency, TF over GST control)	1.12 fold enrichment (6-mer frequency, TF over GST control)	1.16 fold enrichment (6-mer frequency, TF over GST control)	1.15 fold enrichment (6-mer frequency, TF over GST control)	1.07 fold enrichment (6-mer frequency, TF over GST control)	1.15 fold enrichment (6-mer frequency, TF over GST control)
CCCTTA	1.32 fold enrichment (6-mer frequency, TF over GST control)	1.41 fold enrichment (6-mer frequency, TF over GST control)	1.34 fold enrichment (6-mer frequency, TF over GST control)	1.38 fold enrichment (6-mer frequency, TF over GST control)	1.23 fold enrichment (6-mer frequency, TF over GST control)	1.2 fold enrichment (6-mer frequency, TF over GST control)	1.39 fold enrichment (6-mer frequency, TF over GST control)	1.24 fold enrichment (6-mer frequency, TF over GST control)
TGCGAT	1.24 fold enrichment (6-mer frequency, TF over GST control)	1.27 fold enrichment (6-mer frequency, TF over GST control)	1.14 fold enrichment (6-mer frequency, TF over GST control)	1.15 fold enrichment (6-mer frequency, TF over GST control)	1.23 fold enrichment (6-mer frequency, TF over GST control)	1.11 fold enrichment (6-mer frequency, TF over GST control)	1.23 fold enrichment (6-mer frequency, TF over GST control)	1.16 fold enrichment (6-mer frequency, TF over GST control)
CCCCAA	1.06 fold enrichment (6-mer frequency, TF over GST control)	1.2 fold enrichment (6-mer frequency, TF over GST control)	1.13 fold enrichment (6-mer frequency, TF over GST control)	1.11 fold enrichment (6-mer frequency, TF over GST control)	1.1 fold enrichment (6-mer frequency, TF over GST control)	1.12 fold enrichment (6-mer frequency, TF over GST control)	1.15 fold enrichment (6-mer frequency, TF over GST control)	1.14 fold enrichment (6-mer frequency, TF over GST control)
